According to PubChem BioAssay (NCATS):
Results filed as inconclusive are left out. Where a call stands in place of a potency, no number is given. Active and inactive are the calls of the source. Unless noted, calls come from the whole dose curve; as a rule, active = well fitted curve in the direction sought with a large enough effect; inconclusive = small, poorly fitted or top-dose-only effect, or another doubt; inactive = no such curve, though single readings can be large; an effect the other way counts as inactive or inconclusive.

Assays:
[1] = target: Luciferin 4-monooxygenase (Photinus pyralis) (UniProt P08659); test: Biochemical firefly luciferase enzyme assay for NPC (AID 624030);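 note: purified P. pyralis luciferase at 10 nM with luciferin and ATP substrate; nearly all actives have a fitted effect of over 70% in size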; conditions: purified P. pyralis luciferase, luminescence, 5 min; series mostly up to 58.6 µM
How it was run: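 Direct inhibition of firefly luciferase enzyme (10 nM final, 50 mM Tris Acetate) assessed by luminescence within 5 minutes. Percent activity scaled between DMSO and PTC124 positive control, with concentration-effect curves classified by fit quality and response.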

[2] = Cell Proliferation Assay against the TMD8 Cell Line (AID 651645); conditions: TMD8 DLBCL cell line proliferation/viability; at 46.1 µM (top of the series) unless noted;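 note: cells exposed to compound for 48 h before reading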
How it was run: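 TMD8 ABC DLBCL cells, 500 per well in phenol red-free RPMI with 5% FBS, were treated with compound by pin transfer and incubated 48 hours at 37C, 5% CO2. Viability was read by CellTiter-Glo luminescence, normalised to DMSO (100%) and 9.2 uM bortezomib (0%).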

[3] = Cell Proliferation Assay against the HBL1 Cell Line (AID 651646); conditions: HBL1 DLBCL cells; at 46.1 µM (top of the series) unless noted;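 note: cells exposed to compound for 48 h before reading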
How it was run: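 CellTiter-Glo luminescence after 48 h compound exposure at 37C gives percent activity, with DMSO as 100% and 9.2 uM bortezomib final as 0%. Cells: 500 log-phase HBL1 per well, RPMI plus 5% FBS.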

[4] = target: Voltage-gated inwardly rectifying potassium channel KCNH2 (Homo sapiens) (UniProt Q12809); test: qHTS Assay for Small Molecule Inhibitors of the Human hERG Channel Activity (AID 588834); conditions: U2OS BacMam hERG, FluxOR thallium flux fluorescence; series mostly up to 46.1 µM;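 note: top concentration of the series differs between compounds; lower thallium flux fluorescence means stronger hERG block; nearly all actives have a fitted effect of over 50% in size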
How it was run: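 In hERG-transduced U2OS cells, dye-loaded for 1 hr at room temperature in dark, test compounds incubated 10 min at 37 °C before thallium stimulation. AC50 values derived by Hill modelling of concentration-response.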

[5] = Cytotoxicity counterscreen for NFkB agonists and antagonists (AID 624476); conditions: NFkB reporter cell line viability counterscreen; series mostly up to 46.1 µM; note: potency is the fitted concentration of half-maximal effect
[6] = qHTS Assay for Identification of Small Molecule Antagonists for NFkB Signaling Pathway. (AID 624479; calls by dose curve;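 note: pathway stimulated with TNF alpha; potency is the fitted concentration of half-maximal effect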); conditions: NFkB pathway reporter cell assay, antagonist mode; series mostly up to 38.3 µM
[7] = S16 Schwann cell viability assay (CellTiter-Glo assay) (AID 624031); conditions: S16 rat Schwann cells viability, 24 h; series mostly up to 57.5 µM;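 note: cellular ATP luminescence as a viability measure; nearly all actives have a fitted effect of over 70% in size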
How it was run: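 This viability control uses native rat S16 Schwann cells grown in DMEM plus 10% FBS. After a 24 h compound treatment at 37 °C, CellTiter-Glo luminescence reports ATP content, scaled against DMSO-treated and cell-free wells.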

[8] = S16 Schwann cell PMP22 intronic element firefly luciferase assay (AID 624032); conditions: S16 rat Schwann cells, PMP22 element FLuc, 24 h; series mostly up to 57.5 µM; note: nearly all actives have a fitted effect of over 30% in size
How it was run: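 Luciferase reporter of PMP22 intronic-element expression in stably transfected S16 rat Schwann cells, read by ONE-Glo luminescence after 24 h compound exposure at 37 C. Activity scaled between DMSO (0%) and positive-control PTC124; concentration-effect curves quality-classified.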

[9] = target: Glutaminase kidney isoform, mitochondrial (Homo sapiens) (UniProt O94925); test: qHTS for Inhibitors of Glutaminase (GLS): LOPAC Validation (AID 624146); conditions: glutaminase enzyme activity inhibition; series mostly up to 46.1 µM;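 note: glutamate product detected by oxidase and peroxidase coupled Amplex red fluorescence gain; nearly all actives have a fitted effect of over 60% in size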
How it was run: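 Enzyme dispensed in phosphate buffer (45 mM, pH 8.2, 0.02% Tween-20), compounds pinned in, then 1 mM L-glutamine solution and the glutamate oxidase–HRP–Amplex Red mix added; fluorescence read immediately and again after 30 min at room temperature.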

[10] = target: Glucagon-like peptide 1 receptor (Homo sapiens) (UniProt P43220); test: qHTS of GLP-1 Receptor Agonists: LOPAC Validation (AID 624148); conditions: GLP-1R agonist cell assay; series mostly up to 46.1 µM;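 note: luminescence from a luciferase reporter switched on by cAMP; higher luminescence signal means agonism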
How it was run: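 Agonism scored as increased luciferase luminescence driven by cAMP in HEK293 clones carrying GLP-1R. Cells settled 12 hours, received compound for 4-6 hr at 37 deg C, 5% CO2, and were read after 12 min detection reagent at RT.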

[11] = qHTS of Nrf2 Activators: LOPAC Validation (AID 624149); conditions: Nrf2/ARE reporter cell assay; series mostly up to 46.1 µM
How it was run: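 AREc32_Fluc cells, 1000/well, OPTI-MEM + 5% FBS, o/n 37 deg C 5% CO2; compound pin-transfer, 24 hr 37 deg C; Steady-Glo 30 min RT, luminescence read.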

[12] = HTS Assay for Allosteric Antagonists of the Human D2 Dopamine Receptor: Hit Validation in HTRF (AID 624455); conditions: Cells stably expressing D1 dopamine receptor, inhibition mode; series mostly up to 46.1 µM
How it was run: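 HTRF read-out; cells stably expressing D1 receptor; hits scored for inhibition of D1-mediated response. Primary screen: calcium flux, force-coupled inducible Hek293 Trex D2 line, antagonism vs EC80 dopamine.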

Sequence of Glucagon-like peptide 1 receptor (Homo sapiens) (P43220 whole entry, looked up): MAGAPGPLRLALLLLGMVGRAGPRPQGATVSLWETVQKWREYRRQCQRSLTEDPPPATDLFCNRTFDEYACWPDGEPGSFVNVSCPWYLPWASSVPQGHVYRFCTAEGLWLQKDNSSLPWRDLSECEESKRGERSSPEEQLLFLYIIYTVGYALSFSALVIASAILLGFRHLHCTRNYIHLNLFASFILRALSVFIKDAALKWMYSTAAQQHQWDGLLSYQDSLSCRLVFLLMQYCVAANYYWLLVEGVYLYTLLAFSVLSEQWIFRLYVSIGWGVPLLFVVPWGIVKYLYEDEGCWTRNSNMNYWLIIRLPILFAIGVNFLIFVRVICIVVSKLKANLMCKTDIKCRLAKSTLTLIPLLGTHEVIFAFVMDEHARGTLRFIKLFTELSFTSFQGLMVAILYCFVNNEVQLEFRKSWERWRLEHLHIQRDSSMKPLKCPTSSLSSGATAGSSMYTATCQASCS
Sequence of Luciferin 4-monooxygenase (Photinus pyralis) (P08659 whole entry, looked up): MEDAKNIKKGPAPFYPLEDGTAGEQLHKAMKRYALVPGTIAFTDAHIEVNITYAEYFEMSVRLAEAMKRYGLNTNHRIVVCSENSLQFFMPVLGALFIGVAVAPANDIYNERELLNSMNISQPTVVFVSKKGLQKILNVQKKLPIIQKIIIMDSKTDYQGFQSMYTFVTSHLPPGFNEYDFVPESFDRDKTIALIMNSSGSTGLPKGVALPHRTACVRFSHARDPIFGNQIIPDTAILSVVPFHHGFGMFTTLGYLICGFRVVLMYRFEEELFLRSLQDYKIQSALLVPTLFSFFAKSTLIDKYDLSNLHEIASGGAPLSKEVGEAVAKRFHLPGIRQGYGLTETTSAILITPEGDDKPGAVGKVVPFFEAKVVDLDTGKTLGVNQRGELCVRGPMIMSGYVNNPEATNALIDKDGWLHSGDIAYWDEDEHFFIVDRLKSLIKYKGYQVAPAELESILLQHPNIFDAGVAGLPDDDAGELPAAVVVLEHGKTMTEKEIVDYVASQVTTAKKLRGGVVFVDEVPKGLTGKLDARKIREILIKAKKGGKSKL
Sequence of Voltage-gated inwardly rectifying potassium channel KCNH2 (Homo sapiens) (Q12809 whole entry, looked up): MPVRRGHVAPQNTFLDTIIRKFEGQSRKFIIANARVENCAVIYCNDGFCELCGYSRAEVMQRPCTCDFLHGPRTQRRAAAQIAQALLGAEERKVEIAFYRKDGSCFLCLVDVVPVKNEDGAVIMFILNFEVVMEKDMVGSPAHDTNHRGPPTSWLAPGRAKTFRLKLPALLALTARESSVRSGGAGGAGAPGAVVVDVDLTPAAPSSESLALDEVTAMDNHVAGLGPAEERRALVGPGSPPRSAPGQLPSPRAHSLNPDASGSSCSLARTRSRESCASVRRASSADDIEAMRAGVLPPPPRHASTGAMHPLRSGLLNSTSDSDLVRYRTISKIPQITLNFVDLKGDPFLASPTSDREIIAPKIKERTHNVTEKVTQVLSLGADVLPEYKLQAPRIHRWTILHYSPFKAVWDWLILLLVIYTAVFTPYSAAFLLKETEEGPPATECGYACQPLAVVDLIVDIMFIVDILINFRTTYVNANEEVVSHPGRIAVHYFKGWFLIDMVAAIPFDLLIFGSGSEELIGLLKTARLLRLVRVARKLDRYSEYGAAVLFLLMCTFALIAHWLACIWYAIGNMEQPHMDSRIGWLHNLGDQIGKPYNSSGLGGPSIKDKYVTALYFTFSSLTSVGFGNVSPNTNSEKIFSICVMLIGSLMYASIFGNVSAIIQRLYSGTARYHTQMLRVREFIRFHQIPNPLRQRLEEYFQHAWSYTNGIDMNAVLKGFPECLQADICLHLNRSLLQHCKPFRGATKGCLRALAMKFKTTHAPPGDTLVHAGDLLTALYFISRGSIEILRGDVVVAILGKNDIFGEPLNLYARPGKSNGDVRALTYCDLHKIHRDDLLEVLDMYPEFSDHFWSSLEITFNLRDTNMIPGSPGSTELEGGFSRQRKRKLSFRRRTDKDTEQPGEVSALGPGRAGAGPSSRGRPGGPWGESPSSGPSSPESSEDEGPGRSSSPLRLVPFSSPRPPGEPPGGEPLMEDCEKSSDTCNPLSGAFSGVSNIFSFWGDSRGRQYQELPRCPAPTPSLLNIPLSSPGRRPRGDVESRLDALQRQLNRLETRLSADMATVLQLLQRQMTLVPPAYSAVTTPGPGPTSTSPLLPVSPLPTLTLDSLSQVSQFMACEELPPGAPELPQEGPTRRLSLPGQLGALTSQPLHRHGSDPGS
Sequence of Glutaminase kidney isoform, mitochondrial (Homo sapiens) (O94925 whole entry, looked up, canonical isoform): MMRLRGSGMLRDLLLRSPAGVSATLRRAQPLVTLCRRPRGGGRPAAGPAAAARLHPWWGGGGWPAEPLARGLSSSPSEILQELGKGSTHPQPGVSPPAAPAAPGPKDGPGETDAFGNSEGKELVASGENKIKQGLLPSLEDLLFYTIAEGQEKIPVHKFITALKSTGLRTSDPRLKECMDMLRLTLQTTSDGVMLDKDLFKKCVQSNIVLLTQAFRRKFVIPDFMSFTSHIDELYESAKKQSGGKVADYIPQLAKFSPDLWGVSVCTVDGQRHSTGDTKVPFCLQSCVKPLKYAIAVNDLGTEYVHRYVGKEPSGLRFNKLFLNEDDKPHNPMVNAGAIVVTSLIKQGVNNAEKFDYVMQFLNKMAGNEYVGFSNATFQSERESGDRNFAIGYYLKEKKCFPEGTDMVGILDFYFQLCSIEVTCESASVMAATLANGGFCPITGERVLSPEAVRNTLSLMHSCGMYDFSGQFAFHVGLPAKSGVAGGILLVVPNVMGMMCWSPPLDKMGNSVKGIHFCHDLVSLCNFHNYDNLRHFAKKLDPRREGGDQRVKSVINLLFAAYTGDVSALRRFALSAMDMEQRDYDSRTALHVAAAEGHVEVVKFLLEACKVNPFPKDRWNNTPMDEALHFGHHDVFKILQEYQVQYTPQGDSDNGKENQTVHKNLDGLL

## COc1cc(Nc2c(C#N)cnc3cc(OCCCN4CCN(C)CC4)c(OC)cc23)c(Cl)cc1Cl
[1]
  Potency: inactive
[2]
  viability (% of control): 4.66%
[3]
  viability, percent of control: 5.95%

## CC(C)C[C@H](NC(=O)[C@H](Cc1ccccc1)NC(=O)c1cnccn1)B(O)O
[4]
  Potency: inactive
[5]
  Potency: 9.3 nM (active)
[6]
  Potency: 5.3 nM (active)
[2]
  viability (% of control): 1.72%
[3]
  viability, percent of control: 3.27%

## COc1ccc2cc([C@H](C)C(=O)O)ccc2c1
[1]
  Potency: inactive
[7]
  Potency: inactive
[8]
  Potency: inactive
[9]
  Potency: inactive
[10]
  outcome: inactive
[11]
  outcome: inactive

## Cn1c(NCCN(CCO)CCCc2ccc([N+](=O)[O-])cc2)cc(=O)n(C)c1=O
[1]
  Potency: inactive
[7]
  Potency: inactive
[8]
  Potency: inactive

## COc1cc2c(cc1OC)C1CC(=O)C(CC(C)C)CN1CC2 (centres undefined)
[7]
  Potency: inactive
[10]
  outcome: inactive
[11]
  outcome: inactive

## Oc1ccc2ccccc2c1SSc1c(O)ccc2ccccc12
[10]
  outcome: inactive
[11]
  outcome: inactive
[12]
  outcome: inactive

## COC(=O)N[C@H](C(=O)N[C@@H](Cc1ccccc1)[C@@H](O)CN(Cc1ccc(-c2ccccn2)cc1)NC(=O)[C@@H](NC(=O)OC)C(C)(C)C)C(C)(C)C
[1]
  Potency: inactive
